16 compounds from PubChem BioAssay (NCATS) can be followed below.

Inconclusive results are not listed. A number with no mark means an inactive call. Calls of active or inactive are those of the source. The call rests on the fitted dose curve; in most records, active means well fitted inhibition curve with a large enough effect; inconclusive means small, poorly fitted or top-dose-only effect; inactive means flat fitted curve, though single readings scatter.
Potency means the concentration at half of the fitted maximal effect.

The assay deals with Zika virus NS2B-NS3 protease (unlinked complex). The experiment in a line: Confirmatory screen GU AMC qHTS for Zika virus inhibitors (AID 1347153). Further: nearly all actives have a fitted effect of over 70% in size.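 On activity, negative = inhibition: percent inhibition with 0% = no inhibitor control and 100% = no enzyme control.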 The settings on record: Recombinant NS2B-NS3 protease, AMC substrate fluorescence; series mostly up to 57.1 µM. The source says:
Assay Submitters (PI): Avindra Nath, Ph.D., National Institute of Neurological Disorders and Stroke (NINDS), Bethesda, MD Radhakrishnan Padmanabhan, Ph.D., Georgetown University (GU), Washington D.C. Zika Virus causes congenital defects, including microcephaly and is associated with Guillain-Barre syndrome, eningoencephalitis and myelitis in infected adult. […] Using a target-based approach, we hope to establish a screening paradigm to uncover novel, cell-active NS2B-NS3 protease (Zika Virus) specific inhibitors from NCATS' collection of small molecules using qHTS. […] Active compounds in the primary screen are re-acquired and re-screened to confirm NS2B-NS3 protease inhibition. Early Translation Branch (ETB) National Center for Advancing Translational Sciences (NCATS), Rockville, MD National Institute of Health (NIH), Bethesda, Maryland
Materials: Padmanabhan lab provided the NS2B hydrophilic domain and NS3 protease domain in a noncovalent complex used for the unlinked assay. Control compound aprotinin is obtained from Thermo Scientific (#78432; Waltham, Massachusetts). NS2B-NS3 AMC substrate (Bz-Nle-Lys-Arg-Arg-AMC; Nle-KRR-AMC) purchased from Bachem (#I-1995; Torrance, CA). Ac-VKTGKR-AMC purchased from Genscript or Bachem, Ac-FAAGKR-AMC purchased from Genscript, Ac-GLVKRR-AMC purchased from Genscript, Ac-LKKR-AMC purchased from Genscript. GU AMC unlinked NS2B-NS3 protease qHTS protocol: Briefly, 3 microL of Zika virus unlinked NS2B-NS3 protease (25 nM for linked final concentration), in assay buffer (10 mM Tris-HCl pH 8.0 with 0.01% Tween 20) was dispensed into a 1,536-well solid-bottom black plate (Greiner Bio One, Monroe, NC). Twenty-three nL of compounds (final concentration range 7.28 nM to 114 microM) or control Aprotinin (final concentration range 3.47 nM to 114 microM) were transferred via Wako Pin-tool (Wako Automation, Richmond, VA). Samples were incubated (room temperature, protected from light) for 15 minutes followed by a 1 microL AMC substrate addition of (final concentration of 10 microM; Km = 18.3 µM). Plates were then read immediately on a ViewLux High-throughput CCD imager (PerkinElmer, Waltham, MA) equipped with standard UV fluorescence optics (340(30) nm excitation, 450(20) nm emission) then incubated (room temperature, protected from light) for 15 minutes (~20% conversion). The change in fluorescence intensity over the 15-minute reaction period was normalized against no-inhibitor and no-enzyme controls and the resulting percent inhibition data were fitted to a 4-parameter Hill equation. Aprotinin was used as the intraplate control.
(In qHTS, concentration-response curves come from the screen itself.)
Regarding `O=C(Nc1ccccc1)Nc1ccc(-c2ccc(C(=O)[C@H]3CCC[C@H]3C(=O)O)cc2)cc1`, the Potency was 24.1 µM (active).
Same read-out and setting: with `COc1cc(Cl)cn2c(-c3cccc(NC4CNC4)n3)cnc12` the entry was “inactive”.
`CCCCOCCOc1nc(-c2ccc(C(=O)O)c(F)c2)sc1C`: the Potency was 12.1 µM (active).
The same measure, in the same setting: the result for `Fc1ccc(C(c2ccc(F)cc2)N2CCN(CC=Cc3ccccc3)CC2)cc1` reads “inactive”; that for `N#CC1(c2cccc(C(=O)Nc3cc(Oc4ccc5nc(NC(=O)C6CC6)sc5n4)ccc3F)c2Cl)CC1`, “inactive”; that for `CCOC(=O)[C@H](CCc1ccccc1)N[C@@H](C)C(=O)N1CCCC1C(=O)O` (stereo partly specified), “inactive”.
`C[C@H]1COC2=C1C(=O)C(=O)c1c2ccc2c1CCCC2(C)C`: the Potency was 21.5 µM (active).
Same read-out and setting: with `O=C(O)Cc1cccc(OCCCN(Cc2cccc(C(F)(F)F)c2Cl)CC(c2ccccc2)c2ccccc2)c1` the figure was 17.1 µM (active); with `N#CC(c1ccc(Cl)cc1)c1c(Cl)cc(-n2ncc(=O)[nH]c2=O)cc1Cl` (stereo unspecified), 21.5 µM (active); with `CC(C)c1onc(-c2c(Cl)cccc2Cl)c1COc1ccc(C=Cc2cccc(C(=O)O)c2)c(Cl)c1`, 24.1 µM (active).
For `COc1ccc(-c2ccc3ncc4c(c3c2)n(-c2ccc(N3CCNCC3)c(C(F)(F)F)c2)c(=O)n4C)cn1`, the activity, negative = inhibition was -4.48% [at 5.51 µM].
Consider `COc1cc(Nc2nc3ccccc3nc2NS(=O)(=O)c2ccc(NC(=O)c3ccc(C)c(OC)c3)cc2)cc(OC)c1`, for which the Potency is 5.55 µM (active).
On the same count and under the same terms, with `O=C(Nc1cccc2c(=O)cc(-c3nn[nH]n3)oc12)c1ccc(OCCCCc2ccccc2)cc1` the figure was 6.81 µM (active).
With `CCCCC[C@H](O)C=C[C@H]1[C@H](O)CC(=O)[C@H]1CCCCCCC(=O)O`, the Potency result is “inactive”.
Still for that read-out and setting: the result for `O=C1Nc2ccc(I)cc2C1=Cc1cc(Br)c(O)c(Br)c1` reads “inactive”; that for `CC[C@H](C)n1cc(C)c2c(C(=O)NCc3c(C)cc(C)[nH]c3=O)cc(-c3ccc(N4CCNCC4)nc3)cc21`, 27.1 µM (active).
